# MEKK3 PB1 HTS – raises or lowers MEK5 binding to the human MEKK3 PB1 domain. Q99759. bead-based flow cytometry, Alexa488-MEK5 binding to MEKK3; actives lie on both sides; 0 = blocked by unlabeled MEK5, 100 = vehicle. binding response (% of control), % at 10 µM. 290,000 tested, 1.4% active. AID 1529;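 active means binding response more than 3 SD above or below the average of its plate-row segment, actives on both sides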;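 further: Alexa488 bead fluorescence after subtracting the streptavidin-only scavenger bead signal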
# Target sequence (Q99759 whole entry, looked up, the tested form may be a part): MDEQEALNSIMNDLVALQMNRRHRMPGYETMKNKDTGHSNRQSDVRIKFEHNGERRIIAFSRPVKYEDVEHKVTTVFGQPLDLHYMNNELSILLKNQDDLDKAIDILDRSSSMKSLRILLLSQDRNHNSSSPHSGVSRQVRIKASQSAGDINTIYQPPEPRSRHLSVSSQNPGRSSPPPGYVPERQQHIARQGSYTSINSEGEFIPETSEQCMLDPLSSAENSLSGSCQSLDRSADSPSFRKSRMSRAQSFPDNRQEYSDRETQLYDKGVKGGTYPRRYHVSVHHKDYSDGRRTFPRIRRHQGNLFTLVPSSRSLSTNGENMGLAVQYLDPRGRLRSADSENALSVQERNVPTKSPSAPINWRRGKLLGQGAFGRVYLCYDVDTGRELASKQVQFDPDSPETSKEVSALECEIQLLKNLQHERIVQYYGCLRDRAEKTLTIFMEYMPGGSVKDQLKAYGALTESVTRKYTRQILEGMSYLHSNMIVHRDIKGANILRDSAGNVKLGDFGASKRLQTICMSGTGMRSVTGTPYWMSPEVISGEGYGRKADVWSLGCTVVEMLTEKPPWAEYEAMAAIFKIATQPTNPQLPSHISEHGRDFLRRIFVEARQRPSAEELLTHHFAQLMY
# NRP1-CendR mod – alters CendR peptide binding to human NRP-1; FAM-RPARPAR peptide binding to NRP-1, fluorescence polarization; inhibition, % at 25 µM; 360,000 tested, 0.85% active;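 active means inhibition or corrected inhibition above about 18%, plus a signal ratio from 0.5 to 1.5, limit read from the data, passing the limit was not always enough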
# MEKK2mut PB1 HTS – signal of MEK5 binding to mutant human MEKK2 PB1 domain | bead flow cytometry, Alexa488-MEK5 binding to MEKK2 mutant | percent response, % at 10 µM | 290,000 tested, 0.35% active | AID 1530; in the data active means percent response above about 24%, passing the limit was not always enough
# SKN-1 block – blocks SKN-1 activity in C. elegans | C. elegans VP596 Pgst-4::GFP/RFP ratio, acrylamide-induced, 24 h | AID 624304 | inhibition, % at 21.8 µM | 360,000 tested, 0.49% active;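 active means interference check ratio from 0.5 to 1.5 plus GFP to RFP signal ratio inhibition reaching or exceeding a fixed threshold, cut at about 30% in these data, passing the limit was not always enough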
# MEKK2wt PB1 HTS – raises or lowers MEK5 binding to wildtype human MEKK2 PB1 domain. Q9Y2U5. bead flow cytometry, Alexa488-MEK5 binding to MEKK2 WT; actives lie on both sides. binding response (% of control), % at 10 µM. 290,000 tested, 1.1% active. AID 1531; in the data active means binding response below about 67% or above about 130%
# MEKK2wt confirm – raises or lowers MEK5 binding to wildtype human MEKK2, retest. shares compounds with MEKK3 PB1 HTS. bead flow cytometry, Alexa488-MEK5 binding to MEKK2 WT; actives lie on both sides. binding response (% of control), % at 10 µM. 5,900 tested, 2.4% active; in the data active means binding response below about 16% or above about 210%; inactive means in between
# MEKK2mut confirm – signal of MEK5 binding to mutant human MEKK2, retest | percent response, % at 10 µM | bead flow cytometry, Alexa488-MEK5 binding to MEKK2 mutant | shares compounds with MEKK3 PB1 HTS | 5,900 tested, 2% active; in the data active means percent response mostly above about 71%, no sharp cut-off; inactive means mostly below about 38%;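 further: higher means compound restores mutant binding toward wildtype level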
# MEKK3 confirm – MEKK3-MEK5 PB1 inhibition, single concentration confirmation | 5,900 tested, 1.8% active | bead flow cytometry, Alexa488-MEK5 binding to MEKK3; active compounds read low | shares compounds with MEKK3 PB1 HTS | binding response (% of control), % at 10 µM;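 active means binding response below 72% of control, or above a set upper limit, though filed actives all read lower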;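 further: 100% = DMSO only wells and 0% = binding blocked by excess unlabeled MEK5; lower values mean stronger disruption of MEK5 binding to MEKK3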
# An asterisk follows results filed as active; . = no result shown; [ ] = dose if it differs, or a comment. An excerpt weighted towards active compounds, which were near 3.2% of everything screened.
SMILES,MEKK3 PB1 HTS,NRP1-CendR mod,MEKK2mut PB1 HTS,SKN-1 block,MEKK2wt PB1 HTS,MEKK2wt confirm,MEKK2mut confirm,MEKK3 confirm
CCOC(=O)C1=C(c2ccccc2)NC(N)=NC1c1ccc(OCc2ccc(C(=O)OC)cc2)cc1 (stereo not drawn),109,1,49,4,194*,260*,76*,112
COc1ccc(N(CC(=O)NCc2ccc(C)cc2)S(=O)(=O)c2c(C)noc2C)cc1,96,12,5,12,96,.,.,.
Fc1ccccc1NC(=S)N1CCN(Cc2ccc3c(c2)OCO3)CC1,136*,7,5,-4,116,96,-3,94
C/C(=N\NC(=O)c1ccncc1)c1cc2ccccc2oc1=O,110,-8,-1,-3,105,.,.,.
CN(C(=O)CSC1=Nc2ccccc2C2=NC(c3ccccc3)C(=O)N12)C1CCCCC1 (stereo not drawn),100,-6,3,-6,98,.,.,.
CC(/C=N\NC(=O)CN1CCN(S(=O)(=O)c2ccc(C)cc2)CC1)=C\c1ccccc1,132*,-7,0,2,107,99,-2,106
O=C(O)CCC(=O)N1N=C(c2c(-c3ccccc3)c3cc(Cl)ccc3[nH]c2=O)CC1c1cccs1 (stereo not drawn),134*,-2,1,2,105,102,-3,101
CCOc1ccccc1CN1C(=O)c2ccccc2C1C(=O)NC(C)CC (stereo not drawn),128*,11,5,8,123,97,-7,97
COc1ccc(C(C(=O)NC2CCCCC2)N(CC2CCCO2)C(=O)C2COc3ccccc3O2)cc1OC (stereo not drawn),129*,-8,7,7,104,100,8,102
CSCCC(C(=O)OCC(=O)c1ccc(C)c(C)c1)N1C(=O)c2cc(Cl)c(Cl)cc2C1=O (stereo not drawn),2.0*[inhibitor],5,-15,-9,2.0*[inhibitor],90,-4,97
O=C(C1CCCO1)N1CCN(c2ccccn2)CC1 (stereo not drawn),73*[inhibitor],10,-3,1,82,100,-1,102
O=C(NC1CCN(S(=O)(=O)c2ccccc2F)CC1)c1cccnc1,100,12,-2,3,99,.,.,.
O=C(Nc1nc2nccc(-c3ccccc3)n2n1)c1ccccc1,102,-6,3,11,103,.,.,.
Cc1ccc(NC(=O)C2COc3ccccc3O2)cc1 (stereo not drawn),98,24,-10,2,96,.,.,.
COc1ccc(OC)c(/C=N/NC(=O)CCc2ccc(O)c(O)c2)c1,136*,8,1,8,107,94,-5,98
CN(C)CCCN(C(=O)c1ccc(Br)s1)c1nc2cc3c(cc2s1)OCO3,99,0,7,-11,128,.,.,.
O=C(NCc1nc(-c2ccc(C(F)(F)F)cc2)no1)c1cccs1,109,10,3,6,110,.,.,.
CCN1CCN(CCc2nc3cc(NC(=O)COc4ccc(Cl)cc4)ccc3n2C)CC1,95,1,-6,-7,100,.,.,.
N#Cc1nc(COc2ccccc2F)oc1NCCCn1ccnc1,1.0*[inhibitor],-5,-26,-14,2.0*[inhibitor],97,2,93
O=C(Nc1ccc(C(F)(F)F)cc1)C1CCN(c2cnccn2)CC1,103,0,3,5,98,.,.,.
O=C(NC(=S)NCC1CCCO1)c1ccc(Cl)cc1Cl (stereo not drawn),143*,-3,1,-5,111,93,-9,95
O=C1NC[C@H](c2ccccc2)N(CCc2cccc(F)c2)C1=O,79*[inhibitor],0,-10,16,94,100,-6,99
CN(C)CCc1cc2c(c3c1ccc1ccccc13)OCO2,110,4,19,-7,174*,141,25,105
COc1cccc(OC)c1-c1nn2c(-c3ccco3)nnc2s1,129*,-20,1,-14,97,95,0,97
Cc1nc2ccc(S(=O)(=O)NCC(=O)NC(C)c3ccccc3)cc2s1 (stereo not drawn),96,14,-5,4,94,.,.,.
SMILES,MEKK3 PB1 HTS,NRP1-CendR mod,MEKK2mut PB1 HTS,SKN-1 block,MEKK2wt PB1 HTS,MEKK2wt confirm,MEKK2mut confirm,MEKK3 confirm
COc1ccc(COC(=O)C2=C(C)NC(=O)NC2c2cc(Br)c(O)c(OC)c2)cc1 (stereo not drawn),105,-12,16,1,108,.,.,.
Cc1cccc(N(CC(=O)NC(C)(C)C)C(=O)CCC(=O)Nc2nccs2)c1,106,-2,13,5,111,.,.,.
Cc1ccc(S(=O)(=O)N2CC(O)C[C@H]2C(=O)OCC(=O)N2CCN(c3ccc(F)cc3)CC2)cc1C (stereo partly drawn),.,9,.,5,.,.,.,.
COc1ccccc1C1CCCN1Cc1nc(-c2ccc(C)s2)oc1C (stereo not drawn),61*[inhibitor],-22,-14,9,63*[inhibitor],107,6,101
CC(=O)Nc1ccccc1NC(=O)c1cccc2ccccc12,80,6,-2,-1,85,.,.,.
CCOC(=O)c1ccc(-n2cnc(-c3ccc([N+](=O)[O-])cc3)c2)cc1,.,-13,.,18,.,.,.,.
O=[N+]([O-])c1ccc(Sc2nnnn2-c2ccccc2)c(Cl)c1,100,-9,0,-3,97,.,.,.
Fc1ccc(-n2cc(CNCCc3cccnc3)c(-c3ccccc3Cl)n2)cc1,108,-1,66*,4,221*,127,10,101
Cc1cccc(-c2sc(Nc3ccccc3)n[n+]2-c2ccccc2)c1,.,-3,.,10,.,.,.,.
FC(F)(F)c1ccc(-c2nc3ccccc3s2)cc1,.,15,.,9,.,.,.,.
COc1ccc(C2NCCc3c2[nH]c2ccccc32)cc1CN1CCc2cc(OC)c(OC)cc2C1C (stereo not drawn),107,-6,20,-5,172*,216*,81*,117
Cc1cccc(Nc2nnc(SCC(=O)NC3CCCc4ccccc43)s2)c1 (stereo not drawn),3.0*[inhibitor],5,-4,-1,3.0*[inhibitor],104,-4,100
CC(=O)c1ccc(N(CC(=O)NC2CCCCC2)C(=O)CNC(=O)c2cccs2)cc1,98,1,5,-3,92,.,.,.

# Bioassay records as filed in PubChem BioAssay.
